High-throughput results as filed in PubChem.
Spn DPM-DC inh – S. pneumoniae DPM-DC inhibitors, primary screen, biochemical, PK/LDH-coupled NADH fluorescence; purified DPM-DC; AID 556, 2006; diphosphomevalonate decarboxylase (Streptococcus pneumoniae D39); 65,000 compounds, 0.49% hits; calls only at 10 µM;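 active = the 320 compounds with the highest percent inhibition in the single-dose primary screen, excluding strongly autofluorescent ones, cut at about 32% in these data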;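 note: kinetic rate of NADH fluorescence loss reporting ADP formed by the decarboxylase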
A340 absorber – compound light absorbance at 340 nm, profiling panel, artefact control, biochemical, MLSMR library, data from PS, PMK, MK assays | compound absorbance at 340 nm, fold over control | fold change at 10 µM | 65,000 tested, under 10 active;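 active = at 10 µM dose, initial 340 nm absorbance at least 2 fold that of control wells; inactive = change under 2 fold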;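 note: initial absorbance extrapolated from kinetic A340 decline of NADH oxidation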
PMK inhibit – S. pneumoniae PMK inhibitors, primary screen, biochemical, mevalonate pathway, pilot trial included; inhibition, % at 10 µM; purified PMK, PK/LDH-coupled NADH absorbance 340 nm; AID 539, 2006; 65,000 compounds, 0.49% hits;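 active = top-ranked compounds by inhibition in the single 10 µM screen, taking a fixed number of the strongest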;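 note: 0% = full reaction with DMSO carrier and 100% = background rate without enzyme reaction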
Spn MK inh – S. pneumoniae MK inhibitors, primary screen, biochemical, PK/LDH-coupled NADH absorbance; purified MK, PK/LDH-coupled NADH absorbance 340 nm; inhibition, % at 10 µM; 65,000 compounds, 0.48% hits; mevalonate kinase [Streptococcus pneumoniae D39];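 active = ranked among the strongest by inhibition in the single 10 µM screen, a fixed top-ranked set picked for dose follow-up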
NADH coupling – inhibitors of PK/LDH coupling enzymes, profiling panel, artefact control, biochemical, MLSMR library | coupled PK/LDH NADH assays, four targets | IC50, µM (titrated, usually from 10 µM), for the others: top-dose inhibition | 65,000 compounds, 0.02% hits | AID 774, 2007;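 active = single-dose screening hits from any of four coupled enzyme assays that gave an IC50 when retested across doses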;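 note: the DPM-DC format reads NADH fluorescence rather than 340 nm absorbance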
Autofluor 339 – intrinsic fluorescence of library compounds, ex339/em460 – biochemical, MLSMR library, data from DPM-DC assay, artefact control, profiling panel | compound autofluorescence, ex339/em460 nm, NADH buffer; stronger effect = higher value; 1 = no-compound wells, NADH background | 65,000 compounds, 5.5% hits | AID 709, 2007 | fluorescence fold increase at 10 µM;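 active = at 10 µM, mean starting fluorescence two-fold or more over control wells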;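 note: signal is the first read of a kinetic run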
The depositor's hits bear a star; i = inactive; x = no result given; + = active, no number. Hits are enriched below; roughly 6.3% of the tested compounds scored in any of these assays.

SMILES	Spn DPM-DC inh	A340 absorber	PMK inhibit	Spn MK inh	NADH coupling	Autofluor 339
CC(C)c1ccccc1OCCCCCNCCO	i	1	7	8	5%	1.1
N#Cc1c(-c2cccs2)cc(-c2cccnc2)nc1N	x	1.1	3	0	2%	3.8*
O=C(CSc1nnc(-c2csc3c2CCCC3)o1)Nc1ccccc1	i	1	0	13	7%	1.1
O=C(Nc1ccc(N2CCN(C(=O)c3ccccc3)CC2)cc1)c1cc2ccccc2o1	i	1.1	6	0	2%	2.4*
CCC(=O)Nc1nonc1-c1nc2ccccc2n1Cc1ccc(Cl)c(Cl)c1	i	1	20	3	11%	2.2*
CCN(Cc1cc2cc(OC)ccc2[nH]c1=O)C(=O)Cc1ccc(OC)cc1	i	1	3	6	1%	2.4*
Cc1ccc2c(N)c(C)ccc2c1	x	1	11	9	10%	3.7*
CCOC(=O)c1cc2c(=O)[nH]ccc2nc1C	x	1.1	12	2	7%	3.7*
O=C(CCNS(=O)(=O)c1cccs1)N1CCc2ccccc2C1	i	1	12	0	4%	1.1
COc1ccc2[nH]c(C(=O)O)c(NS(=O)(=O)c3ccc(OC)c(OC)c3)c2c1	i	1.1	11	4	14%	2.2*
COc1ccc(CCn2c(N)c(C(=O)NCc3ccco3)c3nc4ccccc4nc32)cc1OC	x	1	3	10	7%	3.6*
COc1cc(Cl)c(S(=O)(=O)NCc2cccnc2)cc1Cl	i	1	2	3	2%	1.1
CCc1nc2c(c(=O)[nH]1)C1(CCCC1)Cc1ccccc1-2	i	1.1	0	8	3%	1.2
CCCn1c2c(c(O)c(C(=O)Nc3ccccc3)c1=O)CCCC2	i	1	12	14	11%	1.2
CCCn1c(SCC(N)=O)nc2c(c1=O)C1(CCCC1)Cc1ccccc1-2	i	1	11	0	4%	1.1
CCOC(=O)c1ccc(NC(=O)NC2CCN(CC(=O)NCc3ccc4c(c3)OCO4)CC2)cc1	i	1	11	4	5%	1.1
CCOC(=O)c1c(NC(=O)OC)sc2c1CCC2	i	0.99	2	2	1%	1.1
CCc1nc2ccccc2n1Cc1ccc(OC)c(OC)c1	i	1	2	2	1%	1.1
O=C(NCCCN1CCOCC1)c1c(O)c2ccccc2[nH]c1=O	i	1	12	0	4%	1.1
Cc1ccc(OCC(=O)N2CCC(N3CCCCCC3)CC2)cc1	i	1	0	41*	15%	1.1
CCc1nnc2sc(-c3ccc(NC(=O)CSc4ccc(Cl)cc4)cc3)nn12	+	1.1	7	10	17%	3*
Cc1ccc2c(c1)c1c(n2CC(O)CN2C(=O)CNC2=O)C(=O)CCC1 (stereo not given)	x	1.1	7	9	8%	2*
Nc1cc(N)nc(SCC(=O)NCC2CCCO2)n1 (stereo not given)	i	1	8	9	6%	1.1
COC(=O)c1cc2c([nH]c3ccccc32)c(C)n1	x	1	14	0	7%	4.8*
CCC1CCCCN1C(=O)Cn1c(=O)oc2ccccc21 (stereo not given)	i	1	0	6	2%	1.1
SMILES	Spn DPM-DC inh	A340 absorber	PMK inhibit	Spn MK inh	NADH coupling	Autofluor 339
CCOC(=O)c1oc2ccccc2c1NC(=O)COc1ccc(F)cc1	i	1.1	15	8	16%	3.9*
C=C(C)COc1ccc2c(C)c(CC(=O)OC)c(=O)oc2c1C	x	1.1	0	2	1%	3.8*
C=CCNS(=O)(=O)c1cccc2cc(C(=O)O)c(O)cc12	i	1	11	4	9%	2.3*
CCOc1ccc2[nH]c(=O)c(C(c3nnnn3Cc3ccco3)N3CCCC(C)C3)cc2c1 (stereo not given)	i	1.1	6	6	8%	2.2*
Cc1cccc(-c2cc3nc4c(c(N5CCC6(CC5)OCCO6)n3n2)CCCC4)c1	i	1	7	14	5%	1.5
COCCCNc1oc(-c2ccccc2F)nc1C#N	x	1.1	0	4	2%	2.1*
